Experimental data from PubChem BioAssay (NCATS).
Inconclusive results are not listed. Values without a mark were called inactive. The call rests on the fitted dose curve; in most records, active means well fitted cell-killing curve with a large enough effect; inconclusive means small, poorly fitted or top-dose-only effect, or effect the other way; inactive means flat fitted curve, though single readings scatter.

tested on: SKOV3; experiment: Primary qHTS to identify gynecologic anti-cancer compounds using libraries of approved drugs and bioactive compounds (AID 1345084); conditions: Gynecologic cancer cell panel viability, ATPlite luminescence, 48 h; series mostly up to 57.5 µM; activity change, negative = cytotoxicity: at the top concentration; further: nearly all actives have a fitted effect of over 55% in size
How it was run: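 Luminescence from the ATPlite ATP-monitoring reagent indicates viable cell number; lower signal means cytotoxicity. Cells received compound 16 h after seeding and were exposed for 48 h across five concentrations.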
On the % scale 0 is the no-effect control and ±100 the full control effect.

| SMILES | activity change, negative = cytotoxicity |
| --- | --- |
| CC(C)=CCC/C(C)=C/CO[C@@H]1O[C@H](CO[C@@H]2OC[C@](O)(CO)[C@H]2O)[C@@H](O)[C@H](O)[C@H]1O | 23.4% [at 25.3 µM] |
| CC1C2=CC(=O)OC2(O)CC2C1C(O)CC1C(C)(CO)CCCC21C (stereo not drawn) | 10.6% [at 38.5 µM] |
| CC1CC(=O)[C@]2(O)C(C(=O)OCCc3ccc(O)c(O)c3)=CO[C@@H](O[C@@H]3O[C@H](CO)[C@@H](O)[C@H](O)[C@H]3O)[C@H]12 (stereo partly drawn) | 5.58% [at 25.3 µM] |
| COC(=O)C1=COC(OC2OC(CO)C(O)C(O)C2O)C2C(C)C(OC(=O)/C=C/c3ccc(O)cc3)C(O)C12 (stereo not drawn) | -10.2% [at 25.3 µM] |
| C[C@H](O)C(O)(C(=O)OCc1ccccc1NC(=O)CCC(N)C(=O)O)[C@H](C)O (stereo partly drawn) | 3.1% [at 25.3 µM] |
| CN[C@H](CNC(=O)N1CCC[C@@H]([C@@H](OCCNC(=O)OC)c2cccc(Cl)c2)C1)C[C@H]1CCCOC1 | 10.9% |
| C/C=C(\C)C(=O)OC1CC2C(CC=C3CC(OC4CC(OC)C(OC5CC(OC)C(OC6CC(OC)C(OC7CC(OC)C(OC8CC(OC)C(OC9OC(CO)C(O)C(O)C9O)C(C)O8)C(C)O7)C(C)O6)C(C)O5)C(C)O4)CCC32C)C2(O)CCC(C(C)=O)C12C (stereo not drawn) | -2.08% [at 6.55 µM] |
| CC(C)=C1CC2[C@](C)(CC[C@@H](OC(=O)C3(C)OC3C)[C@@]2(C)O)CC1=O (stereo partly drawn) | -3.41% [at 38.5 µM] |
| Nc1ccc(-n2nc(C(F)(F)F)cc2C(F)(F)F)cc1 | 3.76% |
| COc1cc(C(C)=O)ccc1O[C@@H]1O[C@H](CO)[C@@H](O)[C@H](O)[C@H]1O | -2.5% [at 38.5 µM] |
| COc1cc(C(C)=O)ccc1O[C@@H]1O[C@H](CO[C@@H]2OC[C@@H](O)[C@H](O)[C@H]2O)[C@@H](O)[C@H](O)[C@H]1O | 8.71% [at 25.3 µM] |
| COc1cc(C(O)C2COC(c3ccc(OC4OC(CO)C(O)C(O)C4O)c(OC)c3)C2CO)ccc1O (stereo not drawn) | 23.2% [at 25.3 µM] |
| C=C1CC2C3(C)C(O)CC(=O)C(C)(C)C3C(O)C(OC(C)=O)C2(C)C2C(=O)OC(C)(C(=O)OC)C(=O)C12C (stereo not drawn) | -3.71% [at 25.3 µM] |
| CC(C)C(O)(CO)CCO[C@@H]1O[C@H](CO[C@H]2OC[C@](O)(CO)[C@H]2O)[C@@H](O)[C@H](O)[C@H]1O (stereo partly drawn) | 24.1% [at 25.3 µM] |
| C/C=C(\C)C(=O)OC[C@H]1O[C@@H](O[C@H]2[C@@H](O[C@H]3O[C@H](COC(=O)/C(C)=C/C)[C@@H](O)[C@H](O)[C@H]3O[C@@H]3O[C@H](CO)[C@@H](O)[C@H](OC(=O)/C(C)=C/C)[C@H]3O)O[C@H](COC(=O)/C(C)=C/C)[C@@H](O)[C@@H]2O)[C@H](O)[C@@H](O)[C@@H]1O | 3.76% [at 11.6 µM] |
| CCC(C)/C=C(C)/C=C/C1=CC2=C(Cl)C(=O)C(C)(OC(C)=O)C(=O)C2=CN1C(CCC(=O)O)C(=O)O (stereo not drawn) | 5.76% [at 25.3 µM] |
| Cc1ccccc1-c1cc(N2CCN(C)CC2)ncc1N(C)C(=O)C(C)(C)c1cc(C(F)(F)F)cc(C(F)(F)F)c1 | -12.4% |
| C[C@H]1CC(=O)C2=C(C1)C(O)C(O)[C@@]1(O)[C@H]2C(=O)c2cccc(O)c2[C@@H]1O (stereo partly drawn) | -15% [at 38.5 µM] |
| C[C@@H]1O[C@@H](O[C@H]2[C@H](OC(=O)[C@]34CCC(C)(C)C[C@H]3C3=CCC5[C@@]6(C)C[C@@H](O)[C@@H](O)[C@@](C)(CO)C6[C@H](O)C[C@@]5(C)[C@]3(C)CC4)OC[C@H](O)[C@@H]2O)[C@H](O)[C@H](O)[C@H]1O[C@@H]1OC[C@@H](O)[C@H](O[C@H]2O[C@H](C)[C@@H](O)[C@H](O)[C@@H]2O)[C@H]1O (stereo partly drawn) | -1.53% [at 11.6 µM] |
| C/C(=C\CC/C(C)=C/CC[C@]1(C)CCc2cc(O)cc(C)c2O1)CC/C=C(\C)C(=O)O | 23.4% [at 25.3 µM] |
| C=C1CC23CC1CCC2C12OC(=O)C(C)(C(O)CC1O)C2C3C(=O)O (stereo not drawn) | 8.77% [at 38.5 µM] |
| C=C(C)[C@@H]1CC[C@]2(CO)CC[C@]3(C)[C@H](CC[C@@H]4[C@@]5(C)CC[C@H](O)C(C)(C)[C@@H]5CC[C@]43C)[C@@H]12 | 13.5% [at 25.3 µM] |
| COc1ccnc(CCc2nc3ncccc3[nH]2)c1 | -22.9% |
| Cc1c(NC(=O)N2CCOCC2)ccc2c1c1ccccc1n2C(C)C | 0% |
| CC[C@@H](C)[C@H](N)C(=O)N1Cc2ccccc2C1 | 16.2% |
| CC1(O)CC(O)C2C(C(=O)O)=COC(OC3OC(CO)C(O)C(O)C3OC(=O)/C=C/c3ccc(O)cc3)C21 (stereo not drawn) | 0.318% [at 25.3 µM] |
| COc1cc(Cc2cnc(N)nc2N)c(C(C)C)cc1OC | 13.2% |
| C=C1CCC2(C(=O)OC3OC(CO)C(O)C(O)C3O)CCC3(C)C(=CCC4C5(C)CCC(OC6OC(CO)C(OC7OC(C)C(O)C(O)C7O)C(OC7OCC(O)C(O)C7O)C6O)C(C)(C)C5CCC43C)C2C1 (stereo not drawn) | 24.5% [at 11.6 µM] |
